The record followed here is PubChem BioAssay.

SMILES strings stand for the structures. Values joined by “and” are separate entries in the source; they are usually repeats but may differ in a detail not shown here. Equal entries are not always repeated. Results filed as inconclusive are left out. Active and inactive are the calls of the source.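 The calls were made as follows, unless noted: active = normalized viability below 100% at a tested concentration; inactive = the rest.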

Assay [1] is described as follows: viability loss in pontine glioma line – cell-based, SU-DIPG-XXV, MIPE5.0, CellTiter-Glo, qHTS, dose response (AID 1347065; cut-off not given, nearly all actives have AC50 up to about 26 µM;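 also: cells exposed to compound for 48 hours before ATP readout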). The following applies: CellTiter-Glo ATP luminescence. For orientation: In ATP-based viability assays light output follows the ATP content of the culture.
Assay [2] can be described thus: growth inhibition of DIPG cells – cell-based, MIPE4.0 library, CellTiter-Glo luminescence, qHTS (AID 1347066; cut-off not given, nearly all actives have AC50 up to about 30 µM;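 also: cells exposed to compound for 48 hours before readout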). The note with it: SU-DIPG-VI viability, CellTiter-Glo ATP luminescence.
The nature of assay [3]: JHH-DIPG-1 glioma cell viability, MIPE5.0 library, CellTiter-Glo luminescence, qHTS (AID 1347067; cut-off not given, nearly all actives have AC50 up to about 26 µM;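 also: cells exposed to compound for 48 hours before readout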). The note with it: JHH-DIPG-1 glioma viability, CellTiter-Glo ATP luminescence.
Assay [4] can be described thus: growth inhibition of DIPG cells – cell-based, MIPE5.0 library, qHTS (AID 1347068; cut-off not given, nearly all actives have IC50 up to about 30 µM;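 as to IC50: cells exposed to compound for 48 hours before viability readout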). The following applies: SU-DIPG-XXV viability. (In general: Quantitative high-throughput screening tests each substance at several concentrations.)
A short description of assay [5]: blockers of cellular phospholipid synthesis – cell-based, LOPAC library, screen 4, primary screen (AID 1347384; call rule not given here). The following applies: animal cells, phospholipid biosynthesis inhibition screen; at 10 µM.
Assay [6] can be described thus: MELAS cybrid and Rieske KO viability enhancers – cell-based, MELAS cybrids, Rieske KO mouse fibroblasts, CellTiter-Glo, primary screen (AID 1508586;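 active = mean z-score across replicates of 1.96 or higher in either the MELAS or the Rieske mutant cell line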;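 also: z relative to plate mean and SD of compound and empty wells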). The following applies: low glucose.
A short description of assay [7]: viability loss with induced miR-34 in A549 – imaging, A549 dox-inducible miR-34, nuclei and caspase counts, primary screen (AID 1347080;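 active = compounds whose cell count with miR-34 switched on is under 0.7 times the count with it off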). The note with it: A549 miR-34 inducible, Hoechst nuclei count, 48 h.
Assay [8] can be described thus: compounds altering HSF1 focus formation in cells – imaging, Selleck Cancer Library (AID 1347162; in the data active = plate-normalised HSF1 focus index below about 0.46). The note with it: human cells, HSF1 nuclear foci imaging, at 10 µM; SSMD: measured here: HSF1 foci SSMD mean; cell count: measured here: cell number; plate-normalised HSF1 focus index: stronger effect = lower value.
A short description of assay [9]: drug combination growth inhibition, ovarian cancer – cell-based, oncology-focused library, rucaparib conditional, profiling panel (AID 1508598). The following applies: patient-derived ovarian cancer cells, CellTiter-Glo viability, 144 h, stronger effect = lower value.
Setting [10] is: MELAS cybrid survival, CellTiter-Glo 48 h, stronger effect = higher value.
The mark [11] stands for this setting: Rieske KO mouse fibroblast survival, CellTiter-Glo 72 h.

`CCn1cc(C(=O)O)c(=O)c2cc(F)c(N3CCNC(C)C3)c(F)c21` (centres undefined): the outcome in assay [1], in [2], in assay [3], in [4] and in assay [5] was inactive. In addition, the z-score was -0.544 (inactive) and -0.435 (inactive) in [6] (setting [10]); 0.167 and 0.141 in [6] (setting [11]).
In the case of `CCCCN(CCCC)CCC(O)c1cc2c(Cl)cc(Cl)cc2c2cc(C(F)(F)F)ccc12` (centres undefined), the AC50 (as a rule, the concentration at which the activity in the assay is half-maximal) was 23.5 µM (active) in [1], 23.5 µM (active) in assay [2] and 16.6 µM (active) in assay [3]. Besides, the 50% inhibitory concentration (IC50) (as a rule, the concentration needed to halve the response being measured) in assay [4] was 20.9 µM (active). In addition, the fold change in [7] (stronger effect = lower value, cell number ratio, induced over uninduced) was 0.972 (inactive); in [7] (measured here: relative caspase fold change +Dox/-Dox), 0.81. In addition, the cell count in [7] (measured here: total cells with miR-34 induction, stronger effect = lower value) is 8330; in [7] (measured here: total cells without miR-34 induction), 8580. For the same compound, the z-score was -1.05 (inactive) in assay [6] (setting [10]) and -0.678 in assay [6] (setting [11]).
With `CC1(C)NC(=O)N(c2ccc([N+](=O)[O-])c(C(F)(F)F)c2)C1=O`, the compound was classed as inactive in [1], in [2], in [3], in assay [4] and in assay [5]. For the same compound, the results for the z-score in [6] (setting [10]) and in [6] (setting [11]) were 1.34 (inactive) and -0.252, respectively.
With `Cc1cc2c(C(C)C)c(O)c(O)c(C=O)c2c(O)c1-c1c(C)cc2c(C(C)C)c(O)c(O)c(C=O)c2c1O`, the AC50 in assay [1] was 7.42 µM (active); in assay [2] it was 8.33 µM (active); in [3], 2.95 µM (active). In [4], the half-maximal inhibitory concentration (IC50) is 23.5 µM (active). Further, in assay [8], the SSMD is -10.3. Further, the cell count in assay [8] is 5460. The plate-normalised HSF1 focus index in [8] was 0.468 (active). Also, the compound was classed as inactive in [5]. Moreover, the viability (in general, a read-out of living cells in per cent, often relative to untreated cells) in assay [9] (at 0.000305 µM, OCI-C5x cells, with rucaparib 10 µM, 100% = cells with rucaparib alone) is 113% (inactive); in assay [9] (at 0.000305 µM, OCI-C5x cells, without rucaparib) it was 130% (inactive); in assay [9] (at 0.000305 µM, OCI-P5x cells, with rucaparib 20 µM, 100% = cells with rucaparib alone), 95.4% (active); in [9] (at 0.000305 µM, OCI-P5x cells, without rucaparib) it was 103% (inactive); in assay [9] (at 0.00122 µM, OCI-C5x cells, with rucaparib 10 µM, 100% = cells with rucaparib alone), 115% (inactive); in [9] (at 0.00122 µM, OCI-C5x cells, without rucaparib), 120% (inactive). For the same compound, the viability in assay [9] (at 0.00122 µM, OCI-P5x cells, with rucaparib 20 µM, 100% = cells with rucaparib alone) was 95.6% (active); in assay [9] (at 0.00122 µM, OCI-P5x cells, without rucaparib) it was 104% (inactive); in [9] (at 0.00488 µM, OCI-C5x cells, with rucaparib 10 µM, 100% = cells with rucaparib alone), 119% (inactive); in assay [9] (at 0.00488 µM, OCI-C5x cells, without rucaparib), 131% (inactive); in assay [9] (at 0.00488 µM, OCI-P5x cells, with rucaparib 20 µM, 100% = cells with rucaparib alone), 96.5% (active); in [9] (at 0.00488 µM, OCI-P5x cells, without rucaparib), 108% (inactive). The viability in assay [9] (at 0.0195 µM, OCI-C5x cells, with rucaparib 10 µM, 100% = cells with rucaparib alone) is 113% (inactive); in [9] (at 0.0195 µM, OCI-C5x cells, without rucaparib), 134% (inactive); in assay [9] (at 0.0195 µM, OCI-P5x cells, with rucaparib 20 µM, 100% = cells with rucaparib alone), 101% (inactive); in assay [9] (at 0.0195 µM, OCI-P5x cells, without rucaparib), 112% (inactive); in [9] (at 0.0781 µM, OCI-C5x cells, with rucaparib 10 µM, 100% = cells with rucaparib alone) it was 110% (inactive); in assay [9] (at 0.0781 µM, OCI-C5x cells, without rucaparib), 123% (inactive). Moreover, the viability in assay [9] (at 0.0781 µM, OCI-P5x cells, with rucaparib 20 µM, 100% = cells with rucaparib alone) was 108% (inactive); in assay [9] (at 0.0781 µM, OCI-P5x cells, without rucaparib), 116% (inactive); in assay [9] (at 0.313 µM, OCI-C5x cells, with rucaparib 10 µM, 100% = cells with rucaparib alone) it was 128% (inactive); in assay [9] (at 0.313 µM, OCI-C5x cells, without rucaparib), 144% (inactive); in assay [9] (at 0.313 µM, OCI-P5x cells, with rucaparib 20 µM, 100% = cells with rucaparib alone), 107% (inactive); in [9] (at 0.313 µM, OCI-P5x cells, without rucaparib) it was 113% (inactive). The viability in assay [9] (at 1.25 µM, OCI-C5x cells, with rucaparib 10 µM, 100% = cells with rucaparib alone) is 110% (inactive); in [9] (at 1.25 µM, OCI-C5x cells, without rucaparib) it was 148% (inactive); in assay [9] (at 1.25 µM, OCI-P5x cells, with rucaparib 20 µM, 100% = cells with rucaparib alone), 95.9% (active); in assay [9] (at 1.25 µM, OCI-P5x cells, without rucaparib), 110% (inactive); in assay [9] (at 5 µM, OCI-C5x cells, with rucaparib 10 µM, 100% = cells with rucaparib alone), 130% (inactive); in [9] (at 5 µM, OCI-C5x cells, without rucaparib), 156% (inactive). In addition, the viability in [9] (at 5 µM, OCI-P5x cells, with rucaparib 20 µM, 100% = cells with rucaparib alone) is 89.5% (active); in [9] (at 5 µM, OCI-P5x cells, without rucaparib), 106% (inactive).
